Assay outcomes deposited in PubChem by National Center for Advancing Translational Sciences (NCATS).
This is a sample that favours compounds with a hit; in the whole collection about 5.7% have one here.
B2AR arrestin: qHTS assay of beta-arrestin-biased ligands of beta2-adrenergic receptor. Beta-2 adrenergic receptor (Homo sapiens), P07550. beta-arrestin recruitment to beta2AR, cell-based reporter. Potency, µM (top dose mostly 46.1 µM), actives largely listed as activators. 330,000 compounds, 0.02% hits. AID 492947, 2010; also: nearly all actives have a fitted effect of over 65% in size
NPSR antag: qHTS Assay for Antagonists of the Neuropeptide S Receptor: cAMP Signal Transduction; 220,000 compounds, 1% hits; AID 1461, 2008; Potency, µM (series often up to 38.3 µM), usual class: inhibitors; CHO-NPSR cells, cAMP TR-FRET, antagonist mode; Q6W5P4; also: nearly all actives have a fitted effect of over 50% in size
VP16 counter: VP16 counterscreen qHTS for inhibitors of ROR gamma transcriptional activity; Drosophila S2 Gal4-VP16 UAS-luciferase, luminescence, 20 h; AID 2546, 2010; 310,000 compounds, 3.5% hits; Potency, µM (doses to about 53.6 µM), usual class: inhibitors;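 also: Gal4-VP16 expression switched on by copper sulfate through the metallothionein promoter; nearly all actives have a fitted effect of over 50% in size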
RORgamma inh: qHTS for inhibitors of ROR gamma transcriptional activity; Drosophila S2 Gal4-RORgamma UAS-luciferase reporter, 20 h; Potency, µM (series often up to 53.6 µM), actives largely listed as inhibitors; 310,000 compounds, 5.4% hits; also: nearly all actives have a fitted effect of over 60% in size
Target sequence (P51450 whole entry, looked up, the tested form may be a part): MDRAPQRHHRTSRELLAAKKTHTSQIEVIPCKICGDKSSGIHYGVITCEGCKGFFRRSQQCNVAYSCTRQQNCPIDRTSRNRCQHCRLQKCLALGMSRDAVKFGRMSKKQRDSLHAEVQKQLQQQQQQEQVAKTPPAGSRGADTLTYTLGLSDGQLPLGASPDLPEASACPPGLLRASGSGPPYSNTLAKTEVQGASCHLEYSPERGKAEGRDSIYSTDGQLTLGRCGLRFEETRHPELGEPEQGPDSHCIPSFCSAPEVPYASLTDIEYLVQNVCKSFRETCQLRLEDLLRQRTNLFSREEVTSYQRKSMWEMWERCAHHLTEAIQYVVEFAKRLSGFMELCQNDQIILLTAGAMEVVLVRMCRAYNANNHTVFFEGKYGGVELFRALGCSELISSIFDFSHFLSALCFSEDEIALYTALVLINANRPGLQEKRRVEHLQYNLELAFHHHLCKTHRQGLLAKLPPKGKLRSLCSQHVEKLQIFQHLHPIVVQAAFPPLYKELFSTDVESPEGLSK
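Schneider cells (Drosophila), stable Gal4 DBD–ROR gamma + UAS-luc; 1 hr cmpd preincubation; Cu2+ induction 700 uM final; 20 hr ambient; luminescence.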
Hits are given with their value; - = inactive; ? = inconclusive; . = no result given; ! = not active in a repeat; [ ] = another dose, or the depositor's remark. Calls follow the shape of the dose curve; as a rule, active = well fitted curve in the direction sought with a large enough effect; inconclusive = small, poorly fitted or top-dose-only effect, or another doubt; inactive = no such curve, though single readings can be large; an effect the other way counts as inactive or inconclusive.

SMILES	B2AR arrestin	NPSR antag	VP16 counter	RORgamma inh
Cc1nonc1OCCNCCNc1ccc([N+](=O)[O-])c2cccnc12	-	-	5µM	1.8µM
CC(C)CCn1c(N)c(C(=O)NCc2cccs2)c2nc3ccccc3nc21	-	-	-	-
CCC(C=C[C@@H]1OC(=O)C=C[C@H]1C)=C[C@H](C)CC=CC(C)=C[C@@H](C)C(=O)[C@@H](C)[C@H](O)[C@@H](C)CC(C)=CC(=O)O	.	.	1.3µM	?
CC1(C)C(O)CC(O)[C@]2(C)C1CC(O)[C@]1(C)C2CC[C@@]2(C)C(c3ccoc3)OC(=O)C3O[C@]312 (some centres undefined)	.	.	-	-
CC(=O)N1CCN(c2ccc(OC[C@@H]3CO[C@@](Cn4ccnc4)(c4ccc(Cl)cc4Cl)O3)cc2)CC1	.	.	-	-
c1ccc2c(c1)OCC(C1=NCCN1)O2 (centres undefined)	-	-	-	16µM!
Cc1ccsc1/C=N/NC(=O)c1cccc(S(=O)(=O)Nc2ccccc2Cl)c1	-	-	3.2µM	2.5µM
O=C(CCCCCn1c(=S)[nH]c2ccccc2c1=O)N1CCC2(CC1)OCCO2	-	?	?	10µM
CC(C)CNC(=O)c1c(N)n(Cc2ccco2)c2nc3ccccc3nc12	-	10µM	?	-
CCC(C)(C)O	.	.	-	-
CN(C(=O)Oc1ccc(Cl)c2cccnc12)c1ccccc1	-	-	-	?
[CH3][Hg][Cl]	.	.	0.71µM	0.89µM
CCC#N	.	.	-	-
Nc1c(C(=O)NCC2CCCO2)c2nc3ccccc3nc2n1Cc1ccco1 (centres undefined)	-	-	?	-
C=Cn1ccnc1P(=S)(c1nccn1C=C)C1CCCCC1	-	-	?	10µM
CN1CCC(O)(c2cccs2)C(C(=O)c2cccs2)C1 (centres undefined)	-	.	3.2µM	4µM
Cc1ccc(OCCOc2cccc(C=C3C(=O)NC(=O)NC3=O)c2)c(C)c1	-	.	4µM	7.9µM
O=[N+]([O-])c1ccc(N2CCCC2)c2ncccc12	-	-	-[10 µM]	-
COC1(C)CC(c2ccccc2)c2c(c3ccccc3oc2=O)O1 (centres undefined)	.	.	-	-
S=C1Nc2ccccc2Sc2ccccc21	-	-	5µM	2µM
O=C1NC(=O)C(=Cc2cccc(OCCOc3ccccc3)c2)C(=O)N1	-	.	?	?
COCCCNC(=O)c1c(NC(=O)c2ccco2)n(Cc2ccccc2)c2nc3ccccc3nc12	-	13µM	-	-
Cl/C=C\Cl	.	.	-	-
C[C@]12[C@H](O)CC3C(CC[C@@H]4C[C@@H](O)CC[C@]34C)[C@@]1(O)CC[C@@H]2C1=CC(=O)OC1 (some centres undefined)	.	.	-	-
Cc1ccccc1[N+](=O)[O-]	-	.	-	-
SMILES	B2AR arrestin	NPSR antag	VP16 counter	RORgamma inh
C=C(C)C1Cc2c(ccc3c2OC2COc4cc(OC)c(OC)cc4C2C3=O)O1 (centres undefined)	.	.	?	0.035µM
CC[N+](=O)[O-]	.	.	-	-
CCCCCSc1cc(OC)c(CCN)cc1OC	-	-	?	7.1µM
Cc1cc([N+](=O)[O-])c2ccccc2[n+]1[O-]	-	10µM	3.5µM	?
CC(C)(C)NC(=O)N1c2ccccc2Sc2ccccc21	-	.	?	-
CC(=O)C(O)C(c1ccccc1)c1c(O)c2ccccc2oc1=O (centres undefined)	.	.	-	-
CC(C)OCCCNC(=O)c1c(N)n(Cc2cccs2)c2nc3ccccc3nc12	-	10µM	16µM	?
CCOP(=S)(OCC)Oc1ncn(-c2ccccc2)n1	.	.	?	-
CCCCC(=O)Cl	.	.	-	-
S=c1[nH]nc(-c2ccccc2)n1C1C=CCCC1 (centres undefined)	?	-	2.8µM	-
Nc1ccc2ccccc2c1	.	.	-	-
NC1=N[C@H](O)[C@H]2C3O[C@]4(O)O[C@H](C(O)[C@@]2(N1)[C@@H]4O)C3(O)CO (some centres undefined)	.	.	-	-
CC(=O)O[C@H]1[C@H]2[C@@H](OC(=O)Cc3ccccc3)[C@@H](C)C[C@]2(OC(C)=O)C(=O)/C(C)=C/[C@@H]2[C@H](CC[C@@]13CO3)C2(C)C	.	.	-	?
CC(C)CCNC(=O)c1c(N)n(Cc2ccc3c(c2)OCO3)c2nc3ccccc3nc12	-	?	-	-
O=[N+]([O-])/C=C/c1c(OCc2ccccc2)ccc2ccccc12	-	6.3µM	4.5µM	5.6µM
C=CCC1(C(C)CCC)C(=O)N=C(S)NC1=O (centres undefined)	.	.	-	10µM
CCOC(=O)[C@]1(C#N)[C@@H]2C=CC(C(C)=O)=CN2[C@@H](C(N)=O)[C@@H]1c1ccsc1	-	-	20µM	-
CN1CCC(O)(c2ccc(F)cc2)C(C(=O)c2ccc(F)cc2)C1 (centres undefined)	.	.	-	-
CC/C(=N\NC(=S)Nc1ccccc1)c1c(O)[nH]c(=O)[nH]c1=O	-	-	?	5.6µM
Cc1nn(C(C)(C)C)c(C)c1/C=N/OC(=O)Nc1ccc(Cl)c(Cl)c1	-	-	1µM	0.22µM
CC(C)(C)NCC(O)c1cc(Cl)c(N)c(C(F)(F)F)c1 (centres undefined)	.	.	-	-
O=C(CCCN1CCC2(CC1)C(=O)N(Cc1cccc(F)c1)CN2c1ccccc1)c1ccc(F)cc1	.	.	?	-
CCC(=NCCC(c1ccccc1)c1ccccc1)c1c(O)n(C)c(=O)n(C)c1=O	-	-	-	-
COc1ccc2c(c[n+](C)c3c4cc5c(cc4ccc23)OCO5)c1OC	.	?	8.9µM!	7.1µM
C[C@@H]1C[C@H](C)C[C@H](C)[C@@H](O)CC(=O)O[C@H]([C@H]2CCC[C@H]2C(=O)O)C/C=C/C=C(/C#N)[C@H](O)[C@@H](C)C1	.	.	?	0.028µM
SMILES	B2AR arrestin	NPSR antag	VP16 counter	RORgamma inh
COc1ccc(C(=O)Oc2cccc3cccnc23)cc1S(=O)(=O)N1CCOCC1	-	?	4.5µM	2.5µM
C=CC=O	.	.	-	-
CNC(=O)COC(=O)c1ccc(-c2nc3ccccc3s2)s1	-	-	0.32µM	0.5µM
CCOC(=O)N(C)C(=O)CSP(=S)(OCC)OCC	.	.	-	-
Cn1c(O)c(C2=NNC(c3ccc(Cl)cc3)C2)c(=O)n(C)c1=O (centres undefined)	-	-[7.67 µM]	5µM	7.1µM
CCN1CCN(CC(c2ccccc2)c2ccccc2)CC1	-	.	-	20µM
CC[C@@]1(O)C(=O)OCc2c1cc1n(c2=O)Cc2cc3c(N)cccc3nc2-1	-	-	0.35µM	0.02µM
C=C(C)CCl	.	.	-	-
O=[As]O[As]=O (centres undefined)	.	.	-	-[10 µM]
ClC(Br)Br	.	.	-	-
CC(C)CNC(=O)c1c(N)n(Cc2ccc3c(c2)OCO3)c2nc3ccccc3nc12	-	3.2µM	7.1µM	?
CC(=O)CC(c1ccccc1)c1c(O)c2cccc(O)c2oc1=O (centres undefined)	.	.	-	-
COC1=CC(=O)O[C@H](/C=C/c2ccc3c(c2)OCO3)C1	.	.	-	-
COc1ccc(NC(=O)C(=O)NNC(=O)C(C)Oc2ccc(Cl)cc2Cl)cc1 (centres undefined)	-	-	?	5µM
CC(=O)CC(c1ccc(O)cc1)c1c(O)c2ccccc2oc1=O (centres undefined)	.	.	-	-
C[C@]12C/C(=C/O)C(=O)C[C@@H]1CC[C@@H]1[C@@H]2CC[C@@]2(C)[C@H]1CC[C@]2(C)O	.	.	-	-
Cc1cc(O)c2c3c(c(=O)oc2c1)CCC(C)C3 (centres undefined)	-	.	20µM	?
NC(N)=NN=C(/C=C/c1ccc([N+](=O)[O-])o1)/C=C/c1ccc([N+](=O)[O-])o1	.	.	?	5µM
